Assay results reported in PubChem BioAssay AID1159580 (chemical genetic matrix, 2015).
About 2,000 (36%) of roughly 5,500 compounds were called active. Roughly 18% stayed inconclusive and do not appear here. Cut-off read from the data, not from the text of the source: active = normalized growth mostly below about 0.91 (no sharp cut-off); inconclusive = no clear call, values can overlap the other calls; inactive = mostly above about 0.92. This is one part of the list.

Experiment: chemical genetic growth profiling, strain panel (AID 1159580);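 note: tested at 20 µM; growth read once vehicle control cultures reached saturation at 30 °C; 1 = growth at the plate median or of vehicle wells; lower values mean less growth of the strain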
Details: growth OD

Measured: normalized growth

OC(CCN1CCCCC1)(c1ccccc1)c1ccccc1
inactive: S. cerevisiae deletion strains, locus YJR075W, strain HOC1, stronger effect = lower value 1 | S. cerevisiae deletion strains, locus YKL009W, strain mrt4, stronger effect = lower value 1.03 | S. cerevisiae deletion strains, locus YKL068W, stronger effect = lower value 1.01 | S. cerevisiae deletion strains, locus YKL085W, strain MDH1 (second series), stronger effect = lower value 1.07 | S. cerevisiae deletion strains, locus YKL085W, strain MDH1, stronger effect = lower value 1.07 | S. cerevisiae deletion strains, locus YKL160W, strain elf1, stronger effect = lower value 1.03 | S. cerevisiae deletion strains, locus YKL190W, strain CNB1, stronger effect = lower value 1.01 | S. cerevisiae deletion strains, locus YKR001C, strain vps1, stronger effect = lower value 1.01 | S. cerevisiae deletion strains, locus YKR026C, strain gcn3, stronger effect = lower value 0.993 | S. cerevisiae deletion strains, locus YKR091W, strain srl3, stronger effect = lower value 0.993 | S. cerevisiae deletion strains, locus YLL001W, strain dnm1, stronger effect = lower value 1.01 | S. cerevisiae deletion strains, locus YLL026W, stronger effect = lower value 0.983 | S. cerevisiae deletion strains, locus YLL041C, strain sdh2, stronger effect = lower value 0.994 | S. cerevisiae deletion strains, locus YLR027C, strain aat2, stronger effect = lower value 1 | S. cerevisiae deletion strains, locus YLR039C, strain RIC1, stronger effect = lower value 1.08 | S. cerevisiae deletion strains, locus YLR058C, strain SHM2, stronger effect = lower value 1.01 | S. cerevisiae deletion strains, locus YLR102C, strain apc9, stronger effect = lower value 1.01 | S. cerevisiae deletion strains, locus YLR113W, strain HOG1, stronger effect = lower value 1.05 | S. cerevisiae deletion strains, locus YLR221C, strain rsa3, stronger effect = lower value 0.966 | S. cerevisiae deletion strains, locus YLR258W, strain gsy2, stronger effect = lower value 0.965 | S. cerevisiae deletion strains, locus YLR262C, strain YPT6 (second series), stronger effect = lower value 1.02 | S. cerevisiae deletion strains, locus YLR262C, strain YPT6, stronger effect = lower value 1.1 | S. cerevisiae deletion strains, locus YLR268W, strain sec22, stronger effect = lower value 1.02 | S. cerevisiae deletion strains, locus YLR320W, strain mms22, stronger effect = lower value 0.999 | S. cerevisiae deletion strains, locus YLR330W, strain CHS5, stronger effect = lower value 1.01 | S. cerevisiae deletion strains, locus YLR342W, strain FKS1 (second series), stronger effect = lower value 1.02 | S. cerevisiae deletion strains, locus YLR342W, strain FKS1, stronger effect = lower value 0.993 | S. cerevisiae deletion strains, locus YLR357W, strain rsc2, stronger effect = lower value 0.997 | S. cerevisiae deletion strains, locus YLR370C, strain arc18, stronger effect = lower value 0.974 | S. cerevisiae deletion strains, locus YLR371W, strain rom2, stronger effect = lower value 1.01 | S. cerevisiae deletion strains, locus YLR384C, strain iki3, stronger effect = lower value 0.983 | S. cerevisiae deletion strains, locus YLR418C, strain cdc73, stronger effect = lower value 1.01 | S. cerevisiae deletion strains, locus YML016C, strain PPZ1, stronger effect = lower value 1 | S. cerevisiae deletion strains, locus YML032C, strain rad52, stronger effect = lower value 1.01 | S. cerevisiae deletion strains, locus YML120C, strain ndi1, stronger effect = lower value 0.978 | S. cerevisiae deletion strains, locus YML124C, strain tub3, stronger effect = lower value 1 | S. cerevisiae deletion strains, locus YMR058W, strain fet3, stronger effect = lower value 0.996 | S. cerevisiae deletion strains, locus YMR078C, strain ctf18, stronger effect = lower value 1.01 | S. cerevisiae deletion strains, locus YMR125W, strain sto1, stronger effect = lower value 1.01 | S. cerevisiae deletion strains, locus YMR129W, stronger effect = lower value 0.99 | S. cerevisiae deletion strains, locus YMR205C, strain PFK2, stronger effect = lower value 1.01 | S. cerevisiae deletion strains, locus YMR223W, strain ubp8, stronger effect = lower value 1.01 | S. cerevisiae deletion strains, locus YMR231W, strain pep5, stronger effect = lower value 0.995 | S. cerevisiae deletion strains, locus YMR307W, strain GAS1, stronger effect = lower value 1.08 | S. cerevisiae deletion strains, locus YNL067W, strain RPL9B, stronger effect = lower value 1.02 | S. cerevisiae deletion strains, locus YNL071W, strain lat1, stronger effect = lower value 0.993 | S. cerevisiae deletion strains, locus YNL153C, strain GIM3, stronger effect = lower value 0.998 | S. cerevisiae deletion strains, locus YNL183C, strain NPR1, stronger effect = lower value 0.971 | S. cerevisiae deletion strains, locus YNL209W, strain ssb2, stronger effect = lower value 0.987 | S. cerevisiae deletion strains, locus YNL233W, strain BNI4, stronger effect = lower value 1.01 | S. cerevisiae deletion strains, locus YNL248C, strain rpa49, stronger effect = lower value 1.06 | S. cerevisiae deletion strains, locus YNL250W, strain rad50, stronger effect = lower value 1 | S. cerevisiae deletion strains, locus YNL271C, strain bni1, stronger effect = lower value 1.02 | S. cerevisiae deletion strains, locus YNL298W, strain CLA4, stronger effect = lower value 1.02 | S. cerevisiae deletion strains, locus YNL307C, strain MCK1, stronger effect = lower value 1.02 | S. cerevisiae deletion strains, locus YNL322C, strain KRE1 (second series), stronger effect = lower value 0.987 | S. cerevisiae deletion strains, locus YNL322C, strain KRE1, stronger effect = lower value 1.01 | S. cerevisiae deletion strains, locus YNR049C, strain mso1, stronger effect = lower value 0.997 | S. cerevisiae deletion strains, locus YNR052C, strain pop2, stronger effect = lower value 1.02 | S. cerevisiae deletion strains, locus YOL006C, strain TOP1, stronger effect = lower value 0.958 | S. cerevisiae deletion strains, locus YOL012C, strain htz1 0.814 | S. cerevisiae deletion strains, locus YOL147C, strain pex11, stronger effect = lower value 1 | S. cerevisiae deletion strains, locus YOR001W, strain rrp6, stronger effect = lower value 0.992 | S. cerevisiae deletion strains, locus YOR061W, strain CKA2, stronger effect = lower value 1 | S. cerevisiae deletion strains, locus YOR069W, strain VPS5, stronger effect = lower value 1 | S. cerevisiae deletion strains, locus YOR070C, strain gyp1, stronger effect = lower value 0.989 | S. cerevisiae deletion strains, locus YOR080W, strain dia2, stronger effect = lower value 0.984 | S. cerevisiae deletion strains, locus YOR083W, strain WHI5, stronger effect = lower value 1.03 | S. cerevisiae deletion strains, locus YOR106W, strain vam3, stronger effect = lower value 1.01 | S. cerevisiae deletion strains, locus YOR136W, strain idh2, stronger effect = lower value 1.01 | S. cerevisiae deletion strains, locus YOR144C, strain elg1, stronger effect = lower value 1 | S. cerevisiae deletion strains, locus YOR184W, strain ser1, stronger effect = lower value 1.02 | S. cerevisiae deletion strains, locus YOR231W, strain MKK1, stronger effect = lower value 1.07 | S. cerevisiae deletion strains, locus YOR265W, strain rbl2, stronger effect = lower value 0.989 | S. cerevisiae deletion strains, locus YOR270C, strain vph1, stronger effect = lower value 0.955 | S. cerevisiae deletion strains, locus YOR290C, strain snf2, stronger effect = lower value 1 | S. cerevisiae deletion strains, locus YOR316C, strain cot1, stronger effect = lower value 1.02 | S. cerevisiae deletion strains, locus YPL051W, strain arl3, stronger effect = lower value 1.06 | S. cerevisiae deletion strains, locus YPL055C, strain LGE1, stronger effect = lower value 1.02 | S. cerevisiae deletion strains, locus YPL078C, strain atp4, stronger effect = lower value 1.03 | S. cerevisiae deletion strains, locus YPL106C, strain sse1, stronger effect = lower value 0.966 | S. cerevisiae deletion strains, locus YPL240C, strain hsp82, stronger effect = lower value 0.984 | S. cerevisiae deletion strains, locus YPL241C, strain CIN2, stronger effect = lower value 1 | S. cerevisiae deletion strains, locus YPL256C, strain CLN2, stronger effect = lower value 1.04 | S. cerevisiae deletion strains, locus YPR119W, strain clb2, stronger effect = lower value 1.01 | S. cerevisiae deletion strains, locus YPR141C, strain kar3, stronger effect = lower value 1.01 | S. cerevisiae deletion strains, locus YPR163C, strain tif3, stronger effect = lower value 1.02 | S. cerevisiae deletion strains, locus YPR167C, strain met16, stronger effect = lower value 1.02 | S. cerevisiae deletion strains, strain wtn01, stronger effect = lower value 1.01 | S. cerevisiae strains, strain wild type, stronger effect = lower value 1.01
